Records with an inconclusive call do not appear. Where a call stands in place of a potency, no number is given. The source made the active and inactive calls. The call rests on the fitted dose curve; in most records, active means well fitted inhibition curve with a large enough effect; inconclusive means small, poorly fitted or top-dose-only effect; inactive means no such curve, though single readings can be large or run the other way.
Potency means the concentration at half of the fitted maximal effect.

A short description of this test: Confirmatory qHTS for Identification of Small Molecule Inhibitors of Huntingtin Promoter Activity. Further: nearly all actives have a fitted effect of over 65% in size. To be noted: HEK293 HTT promoter firefly luciferase reporter, 24 h; series mostly up to 57.5 µM. In outline: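 Activity normalized between vehicle control (0%) and zero RLU (-100%) from firefly luminescence (Dual-Glo). Compounds, up to 57.5 uM final, incubated 24 h at 37C on HEK293 reporter cells plated 24 h earlier.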
(In qHTS, concentration-response curves come from the screen itself.)
Consider `Cc1ccc(CN(C(=O)COc2cccc(Cl)c2)c2ccccn2)o1`, for which the Potency entry was “inactive”.

`CN[C@H]1[C@@H](O)[C@@H]2O[C@@H]3O[C@H](C)CC(=O)[C@]3(O)O[C@@H]2[C@@H](NC)[C@H]1O`: the Potency result is “inactive”. As for `C=Cc1ccc(Cn2c(C(=O)O)c(CNCc3ccccc3)c3ccc(C)cc32)cc1`, the Potency is 21.3 µM (active). For `CC1CCN(C(=O)CN2c3ccc(Br)cc3-c3ccccc3S2(=O)=O)CC1`, the Potency result was “inactive”. For `CC(C)c1ccc(C2=CC(c3cccc(Cl)c3)n3c(nc4ccccc43)N2)cc1` (stereo not given) the value was “inactive”; for `Cc1ccccc1Cn1c(=O)n(Cc2ccco2)c(=O)c2oc3ccccc3c21`, “inactive”. For `CCOC(=O)c1ccc(N2C(=O)c3[nH]nc(-c4ccccc4)c3C2c2cccs2)cc1` (stereo not given) the value was 13.5 µM (active). Take `O=C(CSc1nccn1Cc1ccc(F)cc1)Nc1nc2ccccc2s1`: the Potency entry was “inactive”. For `COc1cc(C[C@@H](CO)[C@H](CO)Cc2ccc(O)c(OC)c2)ccc1O` the value was “inactive”. `O=C(Nc1cccc(Cl)c1)c1c(NC(=O)C(F)(F)F)sc2c1CCCC2`: the Potency was 4.26 µM (active).

As to `C[n+]1cc2c3c(ccc2c2ccc4cc5c(cc4c21)OCO5)OCO3`, the Potency was 5.86 µM (active). Turning to `Cc1cc(C)c(NS(=O)(=O)c2ccc(-c3cnc(C4CC4)o3)cc2)c(C)c1`, the Potency was 0.675 µM (active). Turning to `O=C(CN(c1cccc(C(F)(F)F)c1)S(=O)(=O)c1ccccc1)Nc1cccc(Cl)c1`, the Potency is 26.9 µM (active).

Turning to `Cc1ccc(C)c(-n2nnc(C(=O)Nc3ccc(Br)cc3)c2C)c1`, the Potency entry is “inactive”.

As for `CCOc1ccc(C(=O)Nc2ccc(S(=O)(=O)N3CCCCC3c3cccnc3)cc2)cc1` (stereo not given), the Potency is 21.3 µM (active).

For the origin of these results see PubChem BioAssay AID1508621 (National Center for Advancing Translational Sciences (NCATS), 2021).
